Among the data in PubChem BioAssay (EPA / NIEHS) are outcome and AC50 values, retold here.

Results filed as inconclusive are left out. The source made the active and inactive calls. How the source made its calls: active means hit-call score of the fitted dose curve at least 0.9, where 1 is the maximum; inconclusive means response in the unintended direction; inactive means score below 0.9.

Sequence of rat Monoamine Oxidase, MAO-B, Central (MAOBC), Maob (gene 25750) (P19643 whole entry, looked up): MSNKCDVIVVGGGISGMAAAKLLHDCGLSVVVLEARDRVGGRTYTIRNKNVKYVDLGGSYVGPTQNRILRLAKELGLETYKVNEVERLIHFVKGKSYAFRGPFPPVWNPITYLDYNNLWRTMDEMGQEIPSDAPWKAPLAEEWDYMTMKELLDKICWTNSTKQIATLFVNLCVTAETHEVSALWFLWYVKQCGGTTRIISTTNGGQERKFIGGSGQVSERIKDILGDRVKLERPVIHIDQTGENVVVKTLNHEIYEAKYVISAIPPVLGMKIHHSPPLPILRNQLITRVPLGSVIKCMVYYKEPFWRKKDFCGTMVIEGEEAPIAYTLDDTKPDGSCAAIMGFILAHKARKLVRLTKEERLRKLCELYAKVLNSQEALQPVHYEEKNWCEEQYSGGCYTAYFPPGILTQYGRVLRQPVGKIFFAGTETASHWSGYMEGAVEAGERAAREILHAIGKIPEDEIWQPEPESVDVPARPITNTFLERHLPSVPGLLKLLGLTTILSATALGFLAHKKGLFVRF
Sequence of rat Constitutive Nitric Oxide Synthase (CNOS), Nos1 (gene 24598) (P29476 whole entry, looked up): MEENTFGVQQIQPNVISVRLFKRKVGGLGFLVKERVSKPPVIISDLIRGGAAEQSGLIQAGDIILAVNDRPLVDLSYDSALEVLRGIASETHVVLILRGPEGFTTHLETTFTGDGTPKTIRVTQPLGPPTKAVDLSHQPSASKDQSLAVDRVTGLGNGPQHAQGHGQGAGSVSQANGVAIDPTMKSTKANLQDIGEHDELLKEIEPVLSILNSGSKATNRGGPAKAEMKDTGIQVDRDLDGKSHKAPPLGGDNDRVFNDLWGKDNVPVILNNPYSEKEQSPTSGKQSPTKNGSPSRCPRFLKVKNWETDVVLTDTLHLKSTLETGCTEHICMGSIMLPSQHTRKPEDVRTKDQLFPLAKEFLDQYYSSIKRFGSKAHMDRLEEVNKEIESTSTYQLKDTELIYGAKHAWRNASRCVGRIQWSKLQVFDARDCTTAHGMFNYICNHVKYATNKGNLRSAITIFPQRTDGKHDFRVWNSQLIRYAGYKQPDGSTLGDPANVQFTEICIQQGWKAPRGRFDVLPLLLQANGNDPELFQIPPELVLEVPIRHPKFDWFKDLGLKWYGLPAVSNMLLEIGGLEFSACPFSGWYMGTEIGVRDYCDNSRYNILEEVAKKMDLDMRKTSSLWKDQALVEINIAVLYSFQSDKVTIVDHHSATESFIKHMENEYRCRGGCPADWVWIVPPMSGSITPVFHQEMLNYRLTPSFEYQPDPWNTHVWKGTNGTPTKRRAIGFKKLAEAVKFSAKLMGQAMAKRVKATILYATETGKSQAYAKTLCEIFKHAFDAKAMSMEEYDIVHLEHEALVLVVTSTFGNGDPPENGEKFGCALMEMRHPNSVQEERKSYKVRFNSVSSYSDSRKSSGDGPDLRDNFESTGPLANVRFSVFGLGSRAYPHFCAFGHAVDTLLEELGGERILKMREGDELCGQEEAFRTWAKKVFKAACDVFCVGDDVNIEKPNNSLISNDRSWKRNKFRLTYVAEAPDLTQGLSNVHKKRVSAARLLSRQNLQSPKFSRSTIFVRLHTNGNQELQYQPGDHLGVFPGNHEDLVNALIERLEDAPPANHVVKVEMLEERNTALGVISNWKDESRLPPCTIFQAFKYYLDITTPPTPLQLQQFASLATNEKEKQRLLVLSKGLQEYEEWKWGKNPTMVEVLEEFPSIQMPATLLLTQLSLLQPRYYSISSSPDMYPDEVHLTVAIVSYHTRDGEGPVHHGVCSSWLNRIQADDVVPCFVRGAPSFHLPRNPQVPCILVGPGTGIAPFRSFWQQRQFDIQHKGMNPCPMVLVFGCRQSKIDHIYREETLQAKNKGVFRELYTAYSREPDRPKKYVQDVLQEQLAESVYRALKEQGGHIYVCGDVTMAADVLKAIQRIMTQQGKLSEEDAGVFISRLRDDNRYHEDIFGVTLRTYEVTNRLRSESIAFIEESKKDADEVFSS

In one experiment the target is rat Acetylcholinesterase (AChE), Ache (gene 83817) (UniProt P37136). Nature of the experiment: NVS_ENZ_rAChE: NovaScreen (NVS) Enzymatic Assay for rat Acetylcholinesterase (AChE) (AID 2283233). On the procedure: NVS_ENZ_rAChE is a biochemical, single-readout assay that uses extracted gene-proteins from Rat brain membranes in a tissue-based cell-free assay. Measurements were taken 0.33 hour after chemical dosing in a 96-well plate.NVS_ENZ_rAChE is one of one assay component(s) measured or calculated from the NVS_ENZ_rAChE assay. It is designed to make measurements of enzyme activity, a form of enzyme reporter, as detected with absorbance signals by Colorimetric technology.Data from the assay component NVS_ENZ_rAChE was analyzed into 1 assay endpoint. This assay endpoint, NVS_ENZ_rAChE, was analyzed in the positive analysis fitting direction relative to DMSO as the negative control and baseline of activity. Using a type of enzyme reporter, loss-of-signal activity can be used to understand changes in the enzymatic activity as they relate to the gene Ache. Furthermore, this assay endpoint can be referred to as a primary readout, because this assay has produced multiple assay endpoints where this one serves a enzymatic activity function. To generalize the intended target to other relatable targets, this assay endpoint is annotated to the esterase intended target family, where the subfamily is acetylcholinesterase.
Sequence of rat Acetylcholinesterase (AChE), Ache (gene 83817) (P37136 whole entry, looked up): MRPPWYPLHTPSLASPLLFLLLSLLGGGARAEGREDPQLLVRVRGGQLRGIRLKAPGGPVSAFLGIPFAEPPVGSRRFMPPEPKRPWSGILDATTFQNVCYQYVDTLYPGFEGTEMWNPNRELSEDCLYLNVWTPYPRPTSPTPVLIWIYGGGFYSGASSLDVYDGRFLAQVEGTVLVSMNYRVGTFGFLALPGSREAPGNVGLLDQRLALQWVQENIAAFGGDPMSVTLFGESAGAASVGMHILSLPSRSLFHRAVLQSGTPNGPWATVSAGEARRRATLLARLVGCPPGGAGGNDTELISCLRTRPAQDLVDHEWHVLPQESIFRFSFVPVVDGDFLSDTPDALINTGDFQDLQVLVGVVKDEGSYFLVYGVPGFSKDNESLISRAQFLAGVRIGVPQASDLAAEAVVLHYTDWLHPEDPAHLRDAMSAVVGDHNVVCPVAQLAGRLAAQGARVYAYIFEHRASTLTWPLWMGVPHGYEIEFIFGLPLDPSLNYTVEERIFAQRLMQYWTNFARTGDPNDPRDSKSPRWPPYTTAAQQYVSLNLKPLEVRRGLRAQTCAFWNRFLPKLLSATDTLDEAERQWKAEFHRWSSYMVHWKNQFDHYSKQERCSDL
(§1) Binding assays used specific radioligands (tritiated, iodinated) with non-radioactive competitive displacement ligands in agonist or antagonist protocols (as indicated) and various reference compounds and inhibitors to titrate specific binding to receptors and transporters. Most enzyme assays (CYPs, kinases, phosphatases, proteases, HDACs) used recombinant protein and specific substrates (fluorescence mostly, some colorimetric and radioactive) and inhibitors, followed by a biochemical separation of substrate and product. All assays for the biochemical HTS were initially run in duplicate at a single concentration (10 uM for CYP450 assays and 25 uM for all others). Assay-chemical combinations meeting a pre-defined threshold (e.g., 30% inhibition and other criteria defined below) were then run in singleton concentration-response format with maximum concentration of 20 uM for CYPs and 50 uM for all others. Each assay was run with positive and negative controls, and concurrent controls on every plate. The follow-up (secondary) screen tested active chemical-pairs in concentration series, as well as a few additional assays not tested in the primary screen, some selected negative inactives, and several cases re-run in the concentration series for confirmatory purposes.
`Nc1c(Cl)c(Cl)nc(C(=O)O)c1Cl`: the call was inactive. Still for that read-out and setting: the value for `CC(C)N1C(=O)N(c2ccccc2)CSC1=NC(C)(C)C` was “inactive”. By AC50 is commonly meant the midpoint of the concentration-response curve, whichever way the signal moves. For `CNC(=O)Oc1cccc2ccccc12`, the AC50 is 6.15 µM (active). As for `CCNC(=O)NC(=O)C(C#N)=NOC`, the outcome was inactive.

Take `CCOP(=O)(OCC)Oc1nc(Cl)c(Cl)cc1Cl`: the AC50 was 0.488 µM (active). On the same count and under the same terms, as for `N#CN=C1SCCN1Cc1ccc(Cl)nc1`, the figure is 16.6 µM (active). On to `COP(=S)(OC)SCn1nnc2ccccc2c1=O`, for which the compound was called inactive. On the same count and under the same terms, as for `O=c1n(Cl)c(=O)n(Cl)c(=O)n1Cl`, the entry is “inactive”.

In another experiment the target is rat Catechol-O-Methyl Transferase (COMT), Comt (gene 24267) (UniProt P22734). Nature of the experiment: NVS_ENZ_rCOMT: NovaScreen (NVS) Enzymatic Assay for rat Catechol-O-Methyl Transferase (COMT) (AID 2283235). As for the experimental part: NVS_ENZ_rCOMT is a biochemical, single-readout assay that uses extracted gene-proteins from Rat dorsal striatum in a tissue-based cell-free assay. Measurements were taken 0 hour after chemical dosing in a 96-well plate.NVS_ENZ_rCOMT is one of one assay component(s) measured or calculated from the NVS_ENZ_rCOMT assay. It is designed to make measurements of enzyme activity, a form of enzyme reporter, as detected with absorbance signals by HPLC and Spectrophotometry technology.Data from the assay component NVS_ENZ_rCOMT was analyzed into 1 assay endpoint. This assay endpoint, NVS_ENZ_rCOMT, was analyzed in the positive analysis fitting direction relative to DMSO as the negative control and baseline of activity. Using a type of enzyme reporter, loss-of-signal activity can be used to understand changes in the enzymatic activity as they relate to the gene Comt. Furthermore, this assay endpoint can be referred to as a primary readout, because this assay has produced multiple assay endpoints where this one serves a enzymatic activity function. To generalize the intended target to other relatable targets, this assay endpoint is annotated to the methyltransferase intended target family, where the subfamily is o-methyltransferase.
Sequence of rat Catechol-O-Methyl Transferase (COMT), Comt (gene 24267) (P22734 whole entry, looked up): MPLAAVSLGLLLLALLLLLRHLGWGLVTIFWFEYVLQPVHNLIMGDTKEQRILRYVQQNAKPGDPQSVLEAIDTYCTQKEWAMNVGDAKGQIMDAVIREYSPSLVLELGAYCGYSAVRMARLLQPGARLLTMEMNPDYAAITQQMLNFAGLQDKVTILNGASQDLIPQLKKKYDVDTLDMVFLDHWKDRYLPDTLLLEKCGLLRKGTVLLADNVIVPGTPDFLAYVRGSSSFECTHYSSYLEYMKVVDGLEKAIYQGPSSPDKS
as §1
Consider `O=C1C2CC=CCC2C(=O)N1SC(Cl)(Cl)Cl` (stereo not drawn), for which the result was inactive. In the case of `CCOP(=O)(OCC)Oc1nc(Cl)c(Cl)cc1Cl`, the compound was classed as inactive. `Cc1nc(N(C)C)nc(OC(=O)N(C)C)c1C`: the AC50 is 0.991 µM (active).

Consider `O=P(O)(O)CCCl`, for which the compound was called inactive.

The next experiment has as its target rat Constitutive Nitric Oxide Synthase (CNOS), Nos1 (gene 24598) (UniProt P29476). Nature of the experiment: NVS_ENZ_rCNOS: NovaScreen (NVS) Enzymatic Assay for rat Constitutive Nitric Oxide Synthase (CNOS) (AID 2283236). The method in brief:
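Single 25 uM duplicate screen, then concentration series to 50 uM for chemicals meeting threshold. Rat brain membrane-derived CNOS activity detected radiometrically by filtration and scintillation counting, 1 h after compound addition; DMSO as baseline.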
In the case of `CC(C)NC(=O)N1CC(=O)N(c2cc(Cl)cc(Cl)c2)C1=O`, the AC50 was 25 µM (active). The same measure, in the same setting: as for `CCNC(=O)NC(=O)C(C#N)=NOC`, the figure is 9.03 µM (active).

For `COc1ccc(-c2ccccc2)cc1NNC(=O)OC(C)C`, the compound was called inactive. As to `CS(=O)(=O)c1ccc(C(=O)C2C(=O)CCCC2=O)c([N+](=O)[O-])c1`, the compound was called inactive.

As for `COP(=S)(OC)SCn1nnc2ccccc2c1=O`, the call was inactive. Same read-out and setting: the value for `CN=C=S` was “inactive”; that for `COC(=O)c1c(C(F)F)nc(C(F)(F)F)c(C2=NCCS2)c1CC(C)C` was “inactive”; that for `CCN(CC)c1nc(C)cc(OP(=S)(OC)OC)n1` was “inactive”.

In another experiment the test system is rat Monoamine Oxidase, MAO-A, Peripheral (MAOAP), gene 29253. Nature of the experiment: NVS_ENZ_rMAOAP: NovaScreen (NVS) Enzymatic Assay for rat Monoamine Oxidase, MAO-A, Peripheral (MAOAP) (AID 2283237). On the procedure:
NVS_ENZ_rMAOAP is a biochemical, single-readout assay that uses extracted gene-proteins from Rat liver mitochondrial membranes in a tissue-based cell-free assay. Measurements were taken 1.17 hours after chemical dosing in a 96-well plate.NVS_ENZ_rMAOAP is one of one assay component(s) measured or calculated from the NVS_ENZ_rMAOAP assay. It is designed to make measurements of enzyme activity, a form of enzyme reporter, as detected with scintillation counting signals by Lysate-based radiodetection technology.Data from the assay component NVS_ENZ_rMAOAP was analyzed into 1 assay endpoint. This assay endpoint, NVS_ENZ_rMAOAP, was analyzed in the positive analysis fitting direction relative to DMSO as the negative control and baseline of activity. Using a type of enzyme reporter, loss-of-signal activity can be used to understand changes in the enzymatic activity as they relate to the gene Maoa. Furthermore, this assay endpoint can be referred to as a primary readout, because this assay has produced multiple assay endpoints where this one serves a enzymatic activity function. To generalize the intended target to other relatable targets, this assay endpoint is annotated to the oxidoreductase intended target family, where the subfamily is monoamine oxidase.
as §1, with “Assay-chemical combinations meeting a pre-defined threshold (e.g., 30% inhibition and other criteria defined below) were then run in singleton concentration-response format with maximum concentration of 20 uM for CYPs and 50 uM for all others.” left out
As to `CC(C)N1C(=O)N(c2ccccc2)CSC1=NC(C)(C)C`, the call was inactive. Take `COc1ccc(-c2ccccc2)cc1NNC(=O)OC(C)C`: the AC50 is 0.31 µM (active). As for `Cc1nc(N(C)C)nc(OC(=O)N(C)C)c1C`, the AC50 is 10.4 µM (active). For `COP(=S)(OC)SCn1nnc2ccccc2c1=O`, the compound was classed as inactive.

Regarding `COC(=O)c1c(C(F)F)nc(C(F)(F)F)c(C2=NCCS2)c1CC(C)C`, the compound was classed as inactive. The same measure, in the same setting: as for `COc1cc(OC)nc(NC(=O)NS(=O)(=O)c2ncccc2OCC(F)(F)F)n1`, the entry is “inactive”; as for `CCCCC(C#N)(Cn1cncn1)c1ccc(Cl)cc1` (stereo not drawn), “inactive”.

Another experiment concerns the target rat Monoamine Oxidase, MAO-B, Central (MAOBC), Maob (gene 25750) (UniProt P19643). Nature of the experiment: NVS_ENZ_rMAOBC: NovaScreen (NVS) Enzymatic Assay for rat Monoamine Oxidase, MAO-B, Central (MAOBC) (AID 2283238). The method in brief:
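Here MAO-B activity in rat brain preparations is quantified radiometrically, counts taken at 1.17 hours. Concentration-response runs reach 50 uM, with plate controls, and values are fitted as loss of signal from the DMSO baseline.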
Turning to `N#Cc1c(Cl)cccc1Cl`, the AC50 is 25 µM (active).

With `CNC(=O)Oc1cccc2ccccc12`, the AC50 is 6.28 µM (active). Turning to `Cc1ccc(N=CN(C)C=Nc2ccc(C)cc2C)c(C)c1`, the outcome was inactive. With `COc1ccc(-c2ccccc2)cc1NNC(=O)OC(C)C`, the AC50 was 0.0452 µM (active).

On to `N#Cc1c[nH]cc1-c1cccc2c1OC(F)(F)O2`, for which the compound was called inactive. Regarding `CC1(C)CCC(=Cc2ccc(Cl)cc2)C1(O)Cn1cncn1` (stereo not drawn), the result was inactive.
